In assay [1] the target is Albumin (Bos taurus) (UniProt P02769). Put plainly: compounds binding labelled BSA control protein – biochemical, small-molecule microarray, Alexa647 label, 635/667 nm fluorescence, artefact control for SMM control protein annotation, profiling panel (AID 1118).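 Further: score merges 667 nm emission intensity and signal-to-noise per printed compound spot.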 Conditions: BSA-A647 binding, fluorescence 635 nm, higher = more signal.
Assay [2] is described as follows: probe aXIP binding to arrayed compounds – biochemical, NeuroSMM set, 635/667 nm fluorescence, primary screen (AID 1119).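 Further: probe is the protein aXip251-270 applied at 1 µg/mL to compound-printed slides; binding of probe to printed compounds measured as 667 nm fluorescence plus signal to noise.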 Particulars: small-molecule microarray, higher = more signal, called active from +8 up or from −8 down.
Assay [3] can be described thus: probe aNOTCH3 binding on compound microarray – biochemical, small-molecule microarray, 635/667 nm fluorescence, primary screen (AID 1120).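 Further: probe is a biotin-tagged antibody raised against NOTCH3 rather than NOTCH3 protein; score merges spot fluorescence near 667 nm with spot signal to noise.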 Particulars: higher = more signal.
Assay [4] can be described thus: probe aNOTCH2 binding on compound microarray – biochemical, small-molecule microarray, 635/667 nm fluorescence, primary screen (AID 1121).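 Further: score merges feature fluorescence read at 667 nm with its signal to noise.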 Particulars: higher = more signal.
Assay [5] concerns the target Carbonic anhydrase 2 (Homo sapiens) (UniProt P00918). Description: compounds binding carbonic anhydrase 2 – biochemical, small-molecule microarray, Alexa647-labelled CAII, profiling panel (AID 1122). Conditions: CAII-A647 binding fluorescence, higher = more signal.
Assay [6] can be described thus: COS7 lysate on small-molecule microarray, probe aHis, 635 nm (AID 1123).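 Further: z-score combines 667nm fluorescence intensity with signal-to-noise per printed compound spot.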 Conditions: COS7 cell lysate, fluorescence, higher = more signal.
Assay [7] in a line: probe aLAP1 signal on lysate-treated microarray – cell lysate, small-molecule microarray, COS7 lysate, primary screen (AID 1124).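 Further: lysate comes from COS7 cells expressing LAP1 and is applied at 0.3 µg/mL; score merges spot fluorescence near 667 nm with signal-to-noise over triplicate slides.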 Conditions: probe aLAP1, fluorescence, higher = more signal.
For assay [8], the system named is Sam68 (KHDRBS1). Put plainly: compounds binding KHDRBS1 protein – biochemical, small-molecule microarray, 635 nm fluorescence, primary screen (AID 1125).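 Further: score merges 667 nm channel intensity with signal to noise over triplicate slides.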 Particulars: higher = more signal.
Assay [9] concerns Chordin-like protein 2 (CHRDL2). Put plainly: compounds binding chordin-like 2 – biochemical, small-molecule microarray, 635 nm fluorescence, primary screen (AID 1126).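 Further: printed compound slides probed with Chrdl2 protein at 4 µg/mL for 1 h at 4 C; score merges 667 nm emission intensity with signal to noise over three replicate slides.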 Particulars: fluorescence 635 nm, higher = more signal.
Assay [10] concerns the target Concanavalin-A (Canavalia ensiformis) (UniProt P02866). Description: compounds binding concanavalin A lectin – biochemical, small-molecule microarray, Alexa647 label, 635 nm, artefact control for SMM control protein annotation, primary screen (AID 1127).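 Further: z combines 667 nm emission intensity with signal-to-noise across three replicate slides.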 Conditions: ConA-A647 binding fluorescence, higher = more signal.
The nature of assay [11]: compounds binding Alexa647 anti-His antibody – biochemical, small-molecule microarray, 635 nm fluorescence, artefact control for SMM control protein annotation, primary screen (AID 1128).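 Further: score merges feature fluorescence with signal-to-noise for each printed compound spot.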 Particulars: higher = more signal.
The subject of assay [12] is Human papillomavirus type 1a E7 protein (residues 1-88). Description: HPV1a E7 small-molecule binders, primary screen, biochemical, small-molecule microarray, residues 1-88, 635 nm (AID 1129). Particulars: small-molecule microarray binding, fluorescence 635 nm; higher = more signal.
In assay [13] the target is Focal adhesion kinase 1 (Homo sapiens) (UniProt Q05397). Put plainly: PTK2 protein binding on printed compound slides – biochemical, small-molecule microarray, 635/667 nm fluorescence, BSA, DTT, primary screen (AID 1130).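 Further: composite of spot emission at 667 nm and signal to noise over triplicate slides.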 Conditions: 635 nm fluorescence, higher = more signal.
Chain of Focal adhesion kinase 1 (Homo sapiens) (Q05397 whole entry, looked up): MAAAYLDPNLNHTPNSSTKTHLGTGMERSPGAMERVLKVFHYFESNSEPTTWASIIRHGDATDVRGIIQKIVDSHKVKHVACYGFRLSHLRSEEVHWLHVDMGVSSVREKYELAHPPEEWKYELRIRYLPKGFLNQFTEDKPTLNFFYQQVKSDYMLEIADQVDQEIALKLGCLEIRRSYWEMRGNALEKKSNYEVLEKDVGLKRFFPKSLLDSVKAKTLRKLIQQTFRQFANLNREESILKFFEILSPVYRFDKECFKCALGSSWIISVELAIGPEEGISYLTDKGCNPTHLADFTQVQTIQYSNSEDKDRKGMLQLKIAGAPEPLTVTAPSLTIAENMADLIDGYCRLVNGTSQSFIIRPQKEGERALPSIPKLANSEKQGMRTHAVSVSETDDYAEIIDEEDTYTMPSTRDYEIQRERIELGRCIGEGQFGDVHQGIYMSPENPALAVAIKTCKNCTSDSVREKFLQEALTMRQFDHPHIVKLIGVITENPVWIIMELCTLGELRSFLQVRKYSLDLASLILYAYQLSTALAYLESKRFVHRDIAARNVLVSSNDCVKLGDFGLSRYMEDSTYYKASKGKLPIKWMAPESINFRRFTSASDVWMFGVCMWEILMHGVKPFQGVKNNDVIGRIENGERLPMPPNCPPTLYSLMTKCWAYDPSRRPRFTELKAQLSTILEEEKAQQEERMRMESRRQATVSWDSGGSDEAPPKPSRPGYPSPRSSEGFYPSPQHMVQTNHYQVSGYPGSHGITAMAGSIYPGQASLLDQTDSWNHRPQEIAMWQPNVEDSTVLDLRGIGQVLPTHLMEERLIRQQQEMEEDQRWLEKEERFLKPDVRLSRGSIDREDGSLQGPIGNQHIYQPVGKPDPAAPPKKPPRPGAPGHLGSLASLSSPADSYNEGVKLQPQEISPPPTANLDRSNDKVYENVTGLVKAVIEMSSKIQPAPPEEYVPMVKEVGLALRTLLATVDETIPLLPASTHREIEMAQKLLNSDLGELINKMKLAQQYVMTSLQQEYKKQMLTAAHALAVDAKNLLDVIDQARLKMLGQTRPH
Assay [14] concerns Fibrinogen (Alexa647-labelled). Put plainly: Alexa647-fibrinogen binding to printed small molecules – biochemical, small-molecule microarray, 635/667 nm fluorescence, artefact control for SMM control-protein annotation, profiling panel (AID 1131).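 Further: z-score merges 667 nm fluorescence with per-spot signal-to-noise over triplicate slides.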 Particulars: fibrinogen-A647 binding fluorescence, higher = more signal.
Assay [15] addresses Follistatin (Homo sapiens) (UniProt P19883). Put plainly: FST protein binding to printed compounds – biochemical, small-molecule microarray, 635/667 nm fluorescence, primary screen (AID 1132). Particulars: 635 nm fluorescence, higher = more signal.
For assay [16], the target named is Fibroblast growth factor 2 (Homo sapiens) (UniProt P09038). Put plainly: basic fibroblast growth factor binding to printed compounds – biochemical, small-molecule microarray, 635/667 nm fluorescence, primary screen (AID 1133). Particulars: FGF2, fluorescence 635/667, higher = more signal.
Chain of Fibroblast growth factor 2 (Homo sapiens) (P09038 whole entry, looked up): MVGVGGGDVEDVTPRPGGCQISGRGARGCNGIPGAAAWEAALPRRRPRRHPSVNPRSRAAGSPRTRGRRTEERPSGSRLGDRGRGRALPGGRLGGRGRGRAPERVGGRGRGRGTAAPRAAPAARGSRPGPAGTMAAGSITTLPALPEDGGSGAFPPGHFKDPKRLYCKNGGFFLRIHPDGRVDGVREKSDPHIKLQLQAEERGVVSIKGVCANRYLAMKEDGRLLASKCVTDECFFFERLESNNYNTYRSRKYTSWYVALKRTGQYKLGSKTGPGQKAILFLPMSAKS
Assay [17] can be described thus: JC-1 mitochondrial potential readout, lung cancer cells – cell-based, A549, JC-1 fluorescence, basal, 24 h, 100 nL, profiling panel (AID 1138).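 Further: A549 lung adenocarcinoma cells under basal conditions with no added stimulus; test concentration not given here.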 Conditions: higher = more signal.
Assay [18] deals with Lefty1. Put plainly: Lefty1 protein binding to printed compounds – biochemical, small-molecule microarray, 635/667 nm fluorescence, primary screen (AID 1139). Conditions: fluorescence 635/667, higher = more signal.
In assay [19] the test system is wheat germ agglutinin (Triticum aestivum), Alexa647-labelled. Description: Alexa647-WGA lectin binding to printed small molecules – biochemical, small-molecule microarray, 635/667 nm fluorescence, artefact control for SMM control-protein annotation, profiling panel (AID 1140).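 Further: score merges 667 nm feature emission with signal to noise over triplicate slides.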 Particulars: WGA-A647 binding, 635 nm fluorescence, higher = more signal.
Assay [20] concerns the target Luciferin 4-monooxygenase (Photinus pyralis) (UniProt P08659). Put plainly: inhibition of purified Photinus pyralis luciferase – biochemical, luminescence, purified enzyme, 2006 set, primary screen (AID 1141).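 Further: cell-free assay with purified firefly luciferase at 100 ng per well in PBS; test concentration not given here.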 Particulars: purified firefly luciferase, SteadyGlo luminescence, 30 min; higher = more signal, called active from +8 up or from −8 down.

Active and inactive are the calls of the source.

Chain of Follistatin (Homo sapiens) (P19883 whole entry, looked up): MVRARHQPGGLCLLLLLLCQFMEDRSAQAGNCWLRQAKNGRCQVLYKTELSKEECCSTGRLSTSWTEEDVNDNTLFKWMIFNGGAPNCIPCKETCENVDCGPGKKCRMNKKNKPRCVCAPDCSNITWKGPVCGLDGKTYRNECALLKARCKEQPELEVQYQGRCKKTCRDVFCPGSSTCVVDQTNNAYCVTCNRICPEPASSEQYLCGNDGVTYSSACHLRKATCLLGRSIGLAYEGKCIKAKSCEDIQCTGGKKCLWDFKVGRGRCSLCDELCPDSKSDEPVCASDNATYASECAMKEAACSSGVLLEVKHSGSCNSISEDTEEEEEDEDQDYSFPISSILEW
Chain of Albumin (Bos taurus) (P02769 whole entry, looked up): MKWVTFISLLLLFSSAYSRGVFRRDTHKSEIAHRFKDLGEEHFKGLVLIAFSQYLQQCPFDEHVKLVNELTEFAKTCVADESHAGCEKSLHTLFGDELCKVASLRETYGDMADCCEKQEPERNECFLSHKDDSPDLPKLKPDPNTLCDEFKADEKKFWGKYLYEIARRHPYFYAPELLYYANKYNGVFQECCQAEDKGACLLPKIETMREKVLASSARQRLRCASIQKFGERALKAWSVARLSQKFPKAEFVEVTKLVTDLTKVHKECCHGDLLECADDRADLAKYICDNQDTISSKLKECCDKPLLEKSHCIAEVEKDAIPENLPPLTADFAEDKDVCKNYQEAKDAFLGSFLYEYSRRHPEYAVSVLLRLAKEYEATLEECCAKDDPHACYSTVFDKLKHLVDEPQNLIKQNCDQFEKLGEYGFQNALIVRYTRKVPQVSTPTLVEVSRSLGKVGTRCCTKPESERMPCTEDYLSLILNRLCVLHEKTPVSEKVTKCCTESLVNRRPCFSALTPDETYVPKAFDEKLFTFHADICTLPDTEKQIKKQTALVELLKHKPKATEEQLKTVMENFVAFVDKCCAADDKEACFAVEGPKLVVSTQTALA
Chain of Concanavalin-A (Canavalia ensiformis) (P02866 whole entry, looked up): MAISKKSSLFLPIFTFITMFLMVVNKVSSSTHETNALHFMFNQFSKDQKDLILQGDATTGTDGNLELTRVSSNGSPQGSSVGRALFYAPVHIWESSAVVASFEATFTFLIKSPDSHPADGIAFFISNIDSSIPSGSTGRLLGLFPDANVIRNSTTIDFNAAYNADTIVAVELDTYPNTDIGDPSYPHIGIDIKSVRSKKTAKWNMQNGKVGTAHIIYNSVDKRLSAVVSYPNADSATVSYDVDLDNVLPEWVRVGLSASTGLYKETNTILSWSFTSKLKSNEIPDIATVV
Chain of Luciferin 4-monooxygenase (Photinus pyralis) (P08659 whole entry, looked up): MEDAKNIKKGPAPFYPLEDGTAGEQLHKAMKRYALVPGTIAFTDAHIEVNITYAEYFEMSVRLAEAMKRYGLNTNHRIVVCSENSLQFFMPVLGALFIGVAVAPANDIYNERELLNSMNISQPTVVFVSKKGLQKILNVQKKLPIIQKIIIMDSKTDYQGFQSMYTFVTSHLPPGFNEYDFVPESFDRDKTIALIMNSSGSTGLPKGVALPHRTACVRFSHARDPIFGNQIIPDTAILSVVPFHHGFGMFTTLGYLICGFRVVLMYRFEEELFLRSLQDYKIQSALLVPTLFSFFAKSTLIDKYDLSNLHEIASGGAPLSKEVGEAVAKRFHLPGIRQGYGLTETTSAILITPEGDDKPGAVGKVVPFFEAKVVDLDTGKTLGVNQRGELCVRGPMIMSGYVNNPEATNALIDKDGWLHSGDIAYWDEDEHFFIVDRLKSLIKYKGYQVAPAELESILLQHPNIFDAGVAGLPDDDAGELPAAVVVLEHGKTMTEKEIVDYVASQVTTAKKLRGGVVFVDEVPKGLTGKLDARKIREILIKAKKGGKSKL

For the molecule `C[C@H]1C2[C@H](Cc3ccccc3)NC(=O)[C@]23C(=O)N[C@H](Cc2ccccc2)C(=O)N2CCC[C@H]2C(=O)NC/C=C\C/C=C/C3[C@@H]2O[C@]12C` (stereo not given in full), the composite z-score was 0.157 in [1]; -0.0613 in assay [3]; 0.0022 in [4]; 0.0997 in assay [5]; -0.0175 in assay [6]; 0.249 in assay [7]. Moreover, the composite z-score in assay [8] was 0.194; in [9] it was 0.132; in [10], 0.78; in assay [11], 0.102; in [12] it was -0.338; in [13], 1.11. Moreover, the composite z-score in assay [14] stood at 0.354; in assay [15], 0.559; in [16] it was 0.212; in assay [18], 0.302; in assay [19], 0.737. Besides, in [2], the composite Z-score is 0.0894 (inactive). Further, the z-score in assay [17] is 0.367; in [20], -0.587 (inactive).

With `CC(C)[Si](C#Cc1ccc(Oc2ccccc2)cc1)(O[Si](C#Cc1ccc(Oc2ccccc2)cc1)(C(C)C)C(C)C)C(C)C`, the composite z-score in assay [1] was 0.216; in [3] it was -0.0188; in [4] it was -0.037; in assay [5], 0.603; in assay [6], 0.407; in assay [7], 0.115. Further, the composite z-score in assay [8] is 0.562; in assay [9], 0.156; in [10], -0.76; in [11], 1.69; in [12], 0.701; in [13] it was 0.0273. Also, the composite z-score in assay [14] was found to be 0.654; in [15], 0.218; in assay [16], 0.925; in [18] it was 1.07; in assay [19], 0.372. The composite Z-score in [2] is 0.387 (inactive). Also, the z-score in assay [17] is 0.108; in assay [20] it was -0.637 (inactive).

On to `CCCC[C@H]1OB(O)C[C@H]2C1=C(COC)Cn1c(=O)n(-c3ccccc3)c(=O)n12`, for which the composite z-score was 0.0697 in assay [1]; -0.0903 in assay [3]; -0.172 in [4]; -0.185 in [5]; 0.56 in assay [6]; 0.0521 in assay [7]. For the same molecule, the composite z-score in assay [8] was 0.439; in assay [9] it was 0.432; in assay [10] it was -0.317; in [11], -0.152; in assay [12], 0.169; in [13], -0.0429. Also, the composite z-score is 0.4 in [14]; 0.464 in [15]; -1.06 in assay [16]; 0.63 in [18]; 0.435 in assay [19]. The composite Z-score in [2] was -0.166 (inactive). Also, the z-score was -0.514 in assay [17] and 0.382 (inactive) in [20].

On to `C=C(CCCC)C(=O)CC[C@@H](OC(=O)c1ccccc1-c1ccccc1C(=O)O)c1ccc(OCCO)cc1`, for which the composite z-score was -0.873 in assay [1]; -0.185 in [3]; -0.125 in assay [4]; 0.437 in assay [5]; 0.121 in [6]; -0.102 in assay [7]. The composite z-score is 0.684 in assay [8]; 0.876 in assay [9]; 0.829 in [10]; -0.54 in assay [11]; 0.0862 in [12]; -0.72 in assay [13]. For the same molecule, the composite z-score is -0.277 in assay [14]; 1.42 in [15]; 1.37 in assay [16]; 0.797 in assay [18]; 0.427 in [19]. The composite Z-score in assay [2] is 0.0426 (inactive). The z-score in assay [17] is 0.118; in assay [20] it was -2.06 (inactive).

With `C=C(CCCC)/C(=C/C[C@@H](OC(C)=O)c1ccc(OCCO)cc1)c1cnc2ccccc2c1`, the composite z-score in [1] is 0.631; in [3], 0.0964; in assay [4] it was -0.0942; in [5] it was 0.718; in assay [6], 0.696; in assay [7], 0.35. In addition, the composite z-score in assay [8] came to 1.28; in assay [9] it was 0.963; in [10], 0.555; in assay [11] it was 1.42; in assay [12], 0.974; in assay [13], 0.153. Also, the composite z-score in [14] was determined as 0.539; in [15], 1.12; in assay [16], 0.502; in [18], 0.856; in assay [19], 0.773. Besides, the composite Z-score in assay [2] is -0.302 (inactive). The z-score in assay [17] is 1.49; in assay [20] it was -1.81 (inactive).

Source of the values: PubChem BioAssay.
